TTR transcr act = increases transthyretin transcription | SH-SY5Y TTR promoter Gaussia luciferase, luminescence; 100% = recombinant luciferase protein wells | activation, % at 16.7 µM | 1.3% of 92,000 active | AID 1117267;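 active = activation above the mean of all tested compounds plus 3 SD, cut at about 9.5% in these data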;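 note: cells exposed to compounds for one day before reading; 0% = median of all test compound wells on the plate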
TTR inh HuH7 = HuH7 TTR transcription inhibition, counter-screen | inhibition, % at 16.7 µM | AID 1117279 | HuH7 TTR promoter-Gaussia luciferase reporter, luminescence | 4% of 1,100 active | shares compounds with TTR transcr act;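 active = average inhibition above the solvent-only control wells' mean plus 3 SD, cut at about 15% in these data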;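 note: 0% = cells with DMSO only and 100% = cells with inhibitor control FD; inhibitors lower well luminescence so higher value means more inhibition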
TTR act confirm = human TTR transcription activation, confirmation. shares compounds with TTR transcr act. SHSY5Y TTR promoter Gaussia luciferase, luminescence; 100% = purified Lucia enzyme wells, no cells. activation, % at 16.7 µM. 1,100 tested, under 10 active. AID 1117280;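 active = mean activation above a set limit taken from the earlier primary screen, cut at about 11% in these data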;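 note: 0% = DMSO-treated cells and 100% = recombinant Lucia luciferase without cells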
Starred values were filed as active, the others as inactive. This excerpt belongs to a sample that is enriched for hits.

SMILES	TTR transcr act	others
O=C(Nc1ccc(C(=O)NC2CCCCC2)cc1)c1cccnc1	2
O=S(=O)(c1ccccc1F)N1CCN(CCc2ccccc2)CC1	1
CN(C)c1ccc2c3c(ccc(N(C)C)c13)C(=O)OC2	2
O=C(c1cccc(C(F)(F)F)c1)N1CCN(CCc2ccccc2)CC1	2
Cc1nc(N)ncc1CCC1OCCO1	12*	TTR inh HuH7=-10;TTR act confirm=0
Cc1cc2oc(C(=O)N(Cc3ccc(N(C)C)cc3)CC3CCCO3)c(C)c2cc1C (configuration not stated)	51*	TTR inh HuH7=-10;TTR act confirm=0
CCOC(=O)Cc1csc(NC(=O)CSc2nnc(-c3ccc(NS(=O)(=O)CC)cc3)o2)n1	-3
Cc1occc1CNc1ncnc2ccc(-c3ccc4c(c3)OCO4)cc12	2
Cc1ccc(Cn2c(=O)n(C)c(=O)c3sccc32)cc1	0
C=C(C)Cn1c(Sc2nnc(C)s2)nc2c1c(=O)[nH]c(=O)n2C	12*
N#Cc1cccc(NC(=O)CCn2ccnc2)c1	2
O=C(CCn1ccc([N+](=O)[O-])n1)NC1CCCCCC1	1
COc1ccc2[nH]c3c(Cl)ncnc3c2c1	16*	TTR inh HuH7=19*;TTR act confirm=-1
Cc1c(C(=O)N(Cc2ccc(N(C)C)cc2)C2CCS(=O)(=O)C2)oc2ccccc12 (configuration not stated)	0
Cc1cccc(C)c1NC(=O)CSc1nnc(C)n1-c1ccccc1	-2
COc1cc2c(=O)n(CC3CCCO3)c(=O)n(CC(=O)Nc3ccc(F)cc3F)c2cc1OC (configuration not stated)	0
C/C(=N\NC(=O)Cc1cccn1C)c1ccco1	0
CCOC(=O)c1cc(OCC)c2c(ccc3ccccc32)n1	0
C=CCn1c(Sc2nc(C)cs2)nc2c1c(=O)[nH]c(=O)n2C	5
O=C1CCN(Cc2ccccc2)C=C1c1ccc2ccccc2c1	10*	TTR inh HuH7=-15;TTR act confirm=-1
CCOc1ccc(NC(=O)CN(C)C(=O)C2CC(=O)N(CCc3ccccc3)C2)cc1OCC (configuration not stated)	25*	TTR inh HuH7=-15;TTR act confirm=1
COc1cc(C2NC(=O)NC(C)=C2C(=O)OC2CCCC(C)C2)cc(Br)c1O (configuration not stated)	11*	TTR inh HuH7=-12;TTR act confirm=-1
O=C(NC1CCCCN(Cc2ccc(Cl)cc2)C1=O)c1cccc(C(F)(F)F)c1 (configuration not stated)	4
CN(C(=O)CSc1nnc(-c2ccco2)n1C)C1CCCCC1	2
O=C1OC(COCC#Cc2ccccc2)CN1c1ccccc1 (configuration not stated)	0
SMILES	TTR transcr act	others
COc1ccc(C(=O)O)c(O)c1	1
Cc1ccc(CCCNC(=O)C2CCC(=O)N(Cc3cccc(F)c3)C2)cc1 (configuration not stated)	-2
COCc1cc(C)nc(SCC[N+](C)(C)CC(=O)Nc2cccc(C(F)(F)F)c2)c1C#N	6
COc1ccccc1C(O)c1nccn1C (configuration not stated)	14*	TTR inh HuH7=-4;TTR act confirm=-1
O=C(Nc1ccc(N2CCOCC2)cc1)c1csc([C@H]2C[C@H](O)[C@@H](CO)O2)n1	0
CCCCC(=O)Nc1ccc(Br)cn1	1
Cc1cc(C)n(C(=O)CNC(=O)C(c2ccccc2)c2ccccc2)n1	-1
CCCNC(=O)N1C[C@H](O)COC[C@H]2O[C@@H](CC(=O)N[C@@H]3CCN(Cc4ccccc4)C3)CC[C@@H]21	3
Cc1ccc(C(=O)CCC(=O)N2CCN(c3ccccc3O)CC2)cc1	-2
COc1ccccc1CNC(=O)C1CCCN1S(=O)(=O)c1ccc2c(c1)C(C)(C)C(=O)N2C (configuration not stated)	-1
CSc1ncccc1C(=O)NNC(=O)c1csc(N2CCOCC2)n1	1
CCOC(=O)C1=C(CS(=O)(=O)c2ccccc2)NC(=O)NC1c1ccccc1 (configuration not stated)	-1
CC1(C(=O)NCc2ccccc2)CCC(=O)N1CC(F)(F)F (configuration not stated)	2
CCOC(=O)C1(C)CCN1C(=O)c1cc(F)ccc1C (configuration not stated)	1
C[C@H]1CN([C@@H](C)CO)C(=O)CCCn2cc(nn2)CO[C@@H]1CN(C)C(=O)Nc1ccc2c(c1)OCO2	-2
CCOc1ccccc1-c1nc(C(N)=O)c2[nH]c(=O)n(-c3ccc(F)cc3)c2n1	1
COc1cccc(CNC(=O)c2cc3c(c(-c4cccc(-c5cccc(C#N)c5)c4)n2)[C@H](CCO)N(S(=O)C(C)(C)C)C3)c1 (some centres not stated)	-1
